Reference: PubChem BioAssay (NCATS)
“And” between values parts separate entries of the source, which are not always exact repeats. Equal entries are not always repeated. Inconclusive results are not listed. The source made the active and inactive calls. Unless noted, calls come from the whole dose curve; as a rule, active = well fitted curve in the direction sought with a large enough effect; inconclusive = small, poorly fitted or top-dose-only effect, or another doubt; inactive = no such curve, though single readings can be large; an effect the other way counts as inactive or inconclusive.

Assays:
[1] = Confirmation and Secondary Assay for Modulators of Hemoglobin Beta Chain Splicing at IVS2 654 locus (AID 910);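 note: HeLa cells stably carrying EGFP split by mutant beta-globin IVS2-654 intron; % of control where 0% means no effect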
Procedure, shortened: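 HeLa cells stably expressing EGFP interrupted by β-globin IVS2-654 intron, seeded overnight in Opti-MEM/2% FCS, then treated 2 days at 37 °C. Restored splicing read as total peak GFP intensity per well by laser scanning cytometry (488 nm excitation, 500–520 nm emission); 500 nM antisense PNA as control.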

[2] = Confirmation and Secondary Assay for Modulators of Hemoglobin Beta Chain Splicing at IVS2 705 locus (AID 930);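 note: HeLa cells stably expressing the EGFP-705 splicing reporter; GFP fluorescence per well restored by corrected splicing of the IVS2-705 intron in EGFP; % of control where 0% means no effect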
Procedure, shortened: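 Assay measures total GFP intensity per well in HeLa EGFP-705 cells after 2 days with compound; mis-splicing normally truncates EGFP, so fluorescence indicates corrected splicing.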

[3] = qHTS Assay for Lipid Storage Modulators (AID 1519; calls by dose curve; for activity change, negative = inhibition: % is set by controls: 0 for no effect and ±100 for the full control effect); conditions: Drosophila S3 cells, BODIPY lipid droplet/cell ratio, laser cytometry, cells loaded with oleic acid; for activity change, negative = inhibition: at 57.5 µM (top of the series)
Procedure, shortened: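 Cells seeded at 5,000 per well were treated with compounds over a concentration series and loaded with oleic acid (400 uM, as added). Lipid droplet fluorescence (488 nm excitation, 500-530 nm channel) was read by laser-scanning cytometry and normalized to 20 uM Triacsin C.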

[4] = biological target: Ubiquitin carboxyl-terminal hydrolase 1 (Homo sapiens) (UniProt O94782); test: Inhibitors of USP1/UAF1: Pilot qHTS (AID 504865);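 note: rhodamine fluorescence freed from ubiquitin-rhodamine substrate followed over time; top concentration of the series differs between compounds; % is set by controls: 0 for no effect and ±100 for the full control effect; nearly all actives have a fitted effect of over 35% in size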
Procedure, shortened: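 USP1/UAF1 complex (1nM) preincubated with compound 15 min at room temperature, then Ub-Rho substrate (150nM final) added. Fluorescence read kinetically at 480/540 nm, 6 reads every 60 seconds. Buffer: 50mM HEPES pH 7.8, 0.5mM EDTA, 0.1 mg/ml BSA, 1mM TCEP, 0.01% Tween-20.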

[5] = biological target: Cytochrome P450 3A4 (Homo sapiens) (UniProt P08684); test: qHTS Assay for Activators of Cytochrome P450 3A4 (AID 885); note: nearly all actives have a fitted effect of over 65% in size
Procedure, shortened: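 Steps: enzyme/substrate mix dispensed; compound added, 10 min RT; NADPH regeneration solution added, 60 min RT; luciferin detection buffer stops reaction; 20 min later luminescence measured.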

[6] = biological target: DNA dC->dU-editing enzyme APOBEC-3G (Homo sapiens) (UniProt Q9HC16); test: qHTS for inhibitors of Vif-A3G interactions: Validation (AID 588379); note: 0% is about no effect
Procedure, shortened: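 HeLa cells stably expressing Vif and A3G-eYFP, 700 cells/well, incubated overnight at 37 deg C, then exposed to compound overnight at 37 deg C. Inhibition of Vif-mediated degradation read as increased yellow fluorescence (Ex 488/Em 500-530) by laser-scanning cytometry.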

[7] = biological target: Cytochrome P450 3A4 (Homo sapiens) (UniProt P08684); test: qHTS Assay for Inhibitors and Substrates of Cytochrome P450 3A4 (AID 884); note: % is set by controls: 0 for no effect and ±100 for the full control effect; nearly all actives have a fitted effect of over 50% in size
Procedure, shortened: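 20 nM human CYP3A4 with 25 uM Luciferin-PPXE (at KM) in 200 mM KPO4, preincubated 10 min with compound; NADPH regeneration started a 60 min RT reaction. Luciferin detected by luminescence, normalized to 57 uM ketoconazole as full inhibition.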

[8] = measured here: cell count channel max response
[9] = measured here: lipid channel max response

Cytochrome P450 3A4 (Homo sapiens), sequence (P08684 whole entry, looked up): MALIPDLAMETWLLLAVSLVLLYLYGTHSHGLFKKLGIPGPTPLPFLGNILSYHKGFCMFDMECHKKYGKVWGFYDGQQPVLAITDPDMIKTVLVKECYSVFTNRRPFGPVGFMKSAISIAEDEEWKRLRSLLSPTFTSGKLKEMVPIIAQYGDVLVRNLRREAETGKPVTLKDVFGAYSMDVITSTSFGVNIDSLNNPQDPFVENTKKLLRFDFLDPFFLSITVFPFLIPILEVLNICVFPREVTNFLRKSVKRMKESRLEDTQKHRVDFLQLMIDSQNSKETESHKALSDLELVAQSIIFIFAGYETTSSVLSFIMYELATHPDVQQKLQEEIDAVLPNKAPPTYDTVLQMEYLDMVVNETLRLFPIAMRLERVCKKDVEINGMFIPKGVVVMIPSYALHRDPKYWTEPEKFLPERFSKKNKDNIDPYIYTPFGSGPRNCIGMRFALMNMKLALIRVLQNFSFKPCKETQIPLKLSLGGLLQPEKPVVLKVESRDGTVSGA
Ubiquitin carboxyl-terminal hydrolase 1 (Homo sapiens), sequence (O94782 whole entry, looked up): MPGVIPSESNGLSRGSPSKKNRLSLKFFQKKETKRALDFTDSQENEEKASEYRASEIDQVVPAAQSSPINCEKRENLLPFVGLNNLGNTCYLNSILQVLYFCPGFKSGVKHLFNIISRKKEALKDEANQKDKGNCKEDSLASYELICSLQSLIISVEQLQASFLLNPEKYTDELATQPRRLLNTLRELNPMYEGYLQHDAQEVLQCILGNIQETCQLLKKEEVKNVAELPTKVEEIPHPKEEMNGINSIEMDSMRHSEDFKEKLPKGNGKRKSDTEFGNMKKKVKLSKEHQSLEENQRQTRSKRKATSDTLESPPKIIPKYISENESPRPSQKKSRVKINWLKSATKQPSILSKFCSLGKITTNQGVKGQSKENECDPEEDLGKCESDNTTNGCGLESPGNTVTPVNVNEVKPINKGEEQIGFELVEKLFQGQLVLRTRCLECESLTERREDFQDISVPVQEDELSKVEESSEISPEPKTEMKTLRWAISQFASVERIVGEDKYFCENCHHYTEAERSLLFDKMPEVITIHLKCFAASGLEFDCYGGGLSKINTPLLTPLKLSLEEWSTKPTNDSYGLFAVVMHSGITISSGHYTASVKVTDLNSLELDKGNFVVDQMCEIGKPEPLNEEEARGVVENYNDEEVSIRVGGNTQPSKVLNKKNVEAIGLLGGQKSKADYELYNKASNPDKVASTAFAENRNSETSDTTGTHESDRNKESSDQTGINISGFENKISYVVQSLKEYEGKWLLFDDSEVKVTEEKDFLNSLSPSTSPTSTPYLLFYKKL
DNA dC->dU-editing enzyme APOBEC-3G (Homo sapiens), sequence (Q9HC16 whole entry, looked up): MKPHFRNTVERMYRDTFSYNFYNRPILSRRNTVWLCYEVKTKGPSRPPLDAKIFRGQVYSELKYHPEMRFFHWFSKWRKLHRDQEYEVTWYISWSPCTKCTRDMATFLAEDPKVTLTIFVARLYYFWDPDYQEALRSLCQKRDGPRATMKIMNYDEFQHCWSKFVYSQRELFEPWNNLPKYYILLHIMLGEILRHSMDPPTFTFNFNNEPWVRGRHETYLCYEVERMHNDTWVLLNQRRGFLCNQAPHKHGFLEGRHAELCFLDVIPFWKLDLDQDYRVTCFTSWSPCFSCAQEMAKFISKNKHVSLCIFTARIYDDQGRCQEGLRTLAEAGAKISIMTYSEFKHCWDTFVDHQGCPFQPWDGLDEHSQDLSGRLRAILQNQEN

Compound	Potency [1]	Potency [2]	activity change, negative = inhibition [3]	max response [3, 8]	max response [3, 9]	Potency [4]	Potency [5]	outcome [6]	Potency [7]
CCC(C)C(=O)c1c(O)c(C)c2oc3c(C)c(O)c(C(=O)C(C)CC)c(O)c3c2c1O (stereo unspecified)	inactive	inactive	-5.67% (inactive)	-3.74%	-10.1%	inactive	–	–	–
O=C1CC2OCC=C3CN4CC[C@@]56c7ccccc7N1C5C2C3CC46 (stereo partly specified)	inactive	inactive	-0.509% (inactive)	17.9%	21.5%	inactive	–	–	–
O=c1cccc2n1CC1CNCC2C1 (stereo unspecified)	inactive	inactive	8.73% (inactive)	7.65%	18%	–	inactive	inactive	–
CC1C(=O)OC2O[C@]3(C)CC[C@H]4C(C)CCC1[C@]24OO3 (stereo partly specified)	inactive	inactive	8.3% (inactive)	8.98%	23.7%	inactive	–	–	–
CC(=O)O.CC(=O)O.[Cd]	–	inactive	4.11% (inactive)	7.92%	9.61%	inactive	–	–	–
CCN1C[C@@]2(COC)C3[C@@H](OC)C4[C@@H]1[C@@]3(C1C[C@@]3(O)[C@H](OC(=O)c5ccccc5)C1[C@]4(OC(C)=O)[C@@H](O)[C@@H]3OC)[C@@H](OC)C[C@H]2O (stereo partly specified)	–	–	0.0984% (inactive)	-8.1%	-8.3%	–	inactive	inactive	–
Cc1c(O)c(O)cc2c1CC=C1[C@]3(C)CC[C@]4(C)CC[C@@](C)(C(=O)O)CC4[C@]3(C)CC[C@]12C (stereo partly specified)	inactive	inactive	-4.4% (inactive)	19.2%	14.7%	inactive	–	–	–
COc1ccc2c(c1)[C@@]13CCCCC1[C@@H](C2)N(C)CC3 (stereo partly specified)	inactive	inactive	7.37% (inactive)	4.27%	15.7%	inactive	–	–	–
CC(=O)N1CC2CC(C1)c1cccc(=O)n1C2 (stereo unspecified)	–	–	-4.96% (inactive)	-29.2%	-33.4%	–	–	inactive	inactive
CC[C@H]1C2CC3[C@@H]4N(C)c5ccccc5[C@]45C[C@@H](C2[C@H]5O)N3[C@@H]1O (stereo partly specified)	–	–	-0.775% (inactive)	15.3%	14.3%	–	–	inactive	inactive
CNC(C)[C@H](O)c1ccccc1 (stereo partly specified)	–	inactive	9.2% (inactive)	21.5%	37.3%	inactive	–	–	–
C[C@H]1C(=O)O[C@H]2CCN3CC=C(COC(=O)[C@](C)(O)[C@@]1(C)O)C23 (stereo partly specified)	–	–	-4.35% (inactive)	5.67%	3.38%	–	–	inactive	–
O=c1ccc2cc(O[C@H]3OC(CO)C(O)C(O)C3O)c(O)cc2o1 (stereo partly specified)	inactive	–	5.45% (inactive) and 5.34% (inactive)	5.76% and 15.4%	15.3% and 32.6%	inactive	–	–	–
C[C@]12CCC3C(CC[C@]4(O)CC(O)CC[C@@]34C=O)[C@]1(O)CCC2C1=CC(=O)OC1 (stereo partly specified)	inactive	–	-3.74% (inactive)	12.5%	11%	inactive	–	–	–
